NOMO-1 viab: STK33 inhibitor candidate reducing NOMO-1 cell viability | inhibition, % (test concentration not listed) | AID 2330 | 7.5% of 37,000 active | NOMO-1 AML viability, CellTiter-Glo luminescence, 72 h; in the data active = inhibition above about 80%; inconclusive = no clear call, values can overlap the other calls
Shh pathway inh: Sonic Hedgehog pathway inhibition | Shh-LIGHT2 Gli-luciferase reporter, 30 h | inhibition, % (test concentration not listed) | 2.1% of 22,000 active;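 active = mean inhibition across valid replicates above about 65%, limit read from the data; inconclusive = mean under the limit, yet half or more replicates past it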;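 also: pathway switched on by Shh-conditioned medium diluted 1 in 25 in low serum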
MITF inhib: blocks MITF activity | TRPM1 promoter luciferase, luminescence, 24 h | inhibition, % (test concentration not listed) | 0.28% of 37,000 active; in the data active = inhibition above about 85%; inconclusive = no clear call, values can overlap the other calls; inactive = below about 68%;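 also: human melanocyte line stably carrying TRPM1 promoter luciferase reporter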
Starred values were filed as active, the others as inactive. A selection: hits, their analogues and other compounds. The true share with any hit is near 8.1%.

Screening Oc1ccc(CNc2cccc(C(F)(F)F)c2)c2cccnc12 returned NOMO-1 viab 104*, Shh pathway inh inconclusive and MITF inhib 26.
C[C@H]1CN([C@@H](C)CO)C(=O)c2cccc(NS(=O)(=O)c3ccc(F)cc3)c2O[C@H]1CN(C)Cc1ccc(Cl)c(Cl)c1 was read as NOMO-1 viab 24, Shh pathway inh 6 and MITF inhib -11.
`CC1(C)CC(=O)c2cc(C(=O)NCCCN3CCOCC3)c(=O)n(-c3ccccc3)c2C1` gave NOMO-1 viab 1 and MITF inhib -19.
For Cc1ccc(S(=O)(=O)N(C)C[C@H]2Oc3ccc(NC(=O)Nc4ccc(F)cc4)cc3CC(=O)N([C@@H](C)CO)C[C@H]2C)cc1 the results were NOMO-1 viab 44, Shh pathway inh 3 and MITF inhib 15.
CCCc1c(C(=O)OCC)c(C(=O)OCC)c2c(-c3ccccc3)nc(N3CCOCC3)nn12 was read as NOMO-1 viab inconclusive, Shh pathway inh 78* and MITF inhib 25.
For C[C@H]1CN([C@@H](C)CO)C(=O)Cc2cc(NC(=O)C3CCCCC3)ccc2O[C@H]1CN(C)C(=O)Nc1cccc2ccccc12 the results were NOMO-1 viab 8 and MITF inhib -10.
CC(=O)Oc1ccc2ccc3ccc(OC(C)=O)c4ccc1c2c34 was read as NOMO-1 viab 127*, Shh pathway inh 53 and MITF inhib 11.
For Cc1cc(=O)n2[nH]c(NCc3cccc([N+](=O)[O-])c3)nc2n1 the results were NOMO-1 viab -5 and MITF inhib -18.
For COC(=O)c1ccccc1NC(=O)COc1ccc(Br)cc1C(C)(C)C the results were NOMO-1 viab 16 and MITF inhib 5.
C[C@@H]1CN([C@H](C)CO)C(=O)c2cccc(NC(=O)c3ccc(-c4nccs4)cc3)c2O[C@H]1CN(C)Cc1ccc(Cl)c(Cl)c1 was read as NOMO-1 viab 106*, Shh pathway inh 26 and MITF inhib 48.
C[C@@H]1CCCCO[C@H](CN(C)CC2CCCCC2)[C@@H](C)CN([C@H](C)CO)C(=O)c2cc(NS(=O)(=O)c3ccc(Cl)cc3)ccc2O1 was read as NOMO-1 viab inconclusive, Shh pathway inh -1 and MITF inhib 13.
Screening COc1ccc(CN(C)C[C@@H]2Oc3ccc(NS(=O)(=O)c4ccc(Cl)cc4)cc3CC(=O)N([C@@H](C)CO)C[C@@H]2C)cc1 returned NOMO-1 viab 9 and MITF inhib -2.
Cc1ccc(S(=O)(=O)N(C)C[C@H]2Oc3ccc(NC(=O)Nc4ccc(C(F)(F)F)cc4)cc3CC(=O)N([C@H](C)CO)C[C@H]2C)cc1 was read as NOMO-1 viab 115*, Shh pathway inh 7 and MITF inhib 23.
`COc1ccc2nc(SCC(=O)Nc3cccc([N+](=O)[O-])c3)[nH]c2c1` gave NOMO-1 viab 24 and MITF inhib -5.
For C[C@@H]1CN([C@@H](C)CO)C(=O)c2cc(NC(=O)Nc3ccc(F)cc3)ccc2O[C@@H]1CN(C)Cc1ccc2c(c1)OCO2 the results were NOMO-1 viab 19, Shh pathway inh 44 and MITF inhib -2.
COC(=O)c1sc(NC(=S)Nc2c(C)nn(Cc3c(F)c(F)c(F)c(F)c3F)c2C)c(C(=O)OC)c1C was read as NOMO-1 viab 11 and MITF inhib -27.
Screening C=C1C(=O)O[C@@H]2[C@H]1[C@H](O)C[C@]1(C)[C@@H](O)CC=C(C)[C@@H]21 returned NOMO-1 viab 115*, Shh pathway inh -11 and MITF inhib 8.
C=CCSc1ncc2c(=S)[nH]c(=S)[nH]c2n1 was read as NOMO-1 viab 12, Shh pathway inh 65* and MITF inhib 71.
`CC1(C)CC(=O)C2=C(C1)Nc1ccccc1N(C(=O)C(F)(F)F)C2c1ccc(Cl)cc1Cl` (stereo not given) gave NOMO-1 viab 87*, Shh pathway inh -11 and MITF inhib 25.
Cc1ccc(C(=O)CSc2nc3ccccc3o2)cc1[N+](=O)[O-] was read as NOMO-1 viab 1 and MITF inhib 19.
For C[C@@H]1CN([C@H](C)CO)C(=O)Cc2cc(NC(=O)Nc3cccc4ccccc34)ccc2O[C@H]1CN(C)CC1CCCCC1 the results were NOMO-1 viab 9 and MITF inhib 3.
